# Cy5 interf NS3h: enhances or quenches Cy5 fluorescence in NS3h assay. 16,000 tested, 6% active. Cy5-dT15 DNA with NS3h, fluorescence interference; actives lie on both sides; signal over control mean, under 1 quenches. fluorescence interference ratio at 100 µM;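 active means compound fluorescence over control fluorescence at most 0.8, a quencher, or at least a set upper limit, an enhancer; inactive means ratio between 0.8 and the set upper limit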
# NS3h inh CB: blocks HCV NS3 helicase binding to DNA; AID 687043; 16,000 tested, 1.6% active; NS3h Cy5-dT15 DNA binding, fluorescence polarization; inhibition, % at 100 µM;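 active means inhibition above the average over every tested compound plus 3 SD, cut at about 40% in these data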
# An asterisk follows results filed as active. A selection: hits, their analogues and other compounds. The true share with any hit is near 6.9%.
SMILES,Cy5 interf NS3h,NS3h inh CB
N/C(=N/OC(=O)COc1ccc2ccccc2c1)c1ccc(Cl)cc1,1.1,6
O=C(COc1cccc2ccccc12)Nc1ccc2c(c1)OCCO2,0.68*,26
CCOc1ccc(C(=O)Nc2cccc3nsnc23)cc1Br,0.99,8
CC(NC(=O)c1ccc(Br)cc1)c1ccccc1 (stereo not given),0.79*,12
O=c1oc2cc(OCc3c(F)cccc3Cl)c(Cl)cc2c2c1CCC2,1.2,7
NC1=NC(=O)/C(=C/c2cccc(Oc3ccccc3)c2)S1,0.97,-1
COc1ccc(C2C(C#N)=C(N)Oc3[nH]c(=O)[nH]c(=O)c32)c(OC)c1 (stereo not given),1.1,3
Cc1cc(=O)n2ccc(CN(C)C)c(O)c2n1,0.62*,5
CCOc1ccccc1NC(=O)C(=O)NCC(C)C,1,14
CC1CCCN(C(=O)c2ccccc2)C1 (stereo not given),0.79*,6
O=C(O)c1ccc(NC(=O)c2cc(NC(=O)c3ccc(C(=O)O)cc3)cc(C(=O)Nc3ccc([N+](=O)[O-])cc3)c2)cc1,1,11
O=C(Nc1ccc(Br)cc1)c1nn2c(c1Cl)NC(c1ccc(Cl)cc1)CC2C(F)(F)F (stereo not given),1,17
CCOC(=O)c1ccccc1NC(=O)c1cc(OC)cc(OC)c1,1.2,5
CN1C(=O)C(=Cc2ccc(-c3ccc(Cl)c(C(=O)O)c3)o2)C(=O)N(C)C1=O,1.1,23
COc1ccc(CCNC(=O)COc2cccc3ccccc23)cc1,1,12
Cc1ccc(/C=C/C(=O)Nc2ccc(Cl)cc2Cl)o1,0.92,26
O=S(=O)(c1cc(Cl)cc(Cl)c1O)c1cc(Cl)cc(Cl)c1O,0.5*,25
CCOC(=O)c1c(C)oc2c(F)c(C(F)(F)F)c(F)c(F)c12,0.96,-4
COc1ccc(CCNC(=O)N2C(=O)C=CC2=O)cc1OC,1.1,12
CCC(C)c1ccc(OCCOc2ccc(C=C3C(=O)NC(=S)NC3=O)cc2OC)cc1 (stereo not given),0.85,5
COc1ccc(C(CC(=O)c2ccccc2)S(=O)(=O)c2ccc(C)cc2)cc1 (stereo not given),0.64*,14
CC1CCN(C(=O)c2ccccc2[N+](=O)[O-])CC1,1.1,4
O=C(/C=C/c1cccs1)Nc1ncc(Cc2ccccc2Cl)s1,1.1,-5
COc1ccc(C2CC(C(F)(F)F)n3ncc(C(=O)Nc4cccc(C(C)O)c4)c3N2)cc1OC (stereo not given),0.7*,8
O=C(N/N=C\c1cc(Cl)ccc1O)/C(=C\c1ccc2c(c1)OCO2)NC(=O)c1ccccc1,1,10
SMILES,Cy5 interf NS3h,NS3h inh CB
COc1ccc(C(=O)/C=C/Nc2ccccc2NS(=O)(=O)c2ccc([N+](=O)[O-])cc2)cc1OC,0.97,5
N#Cc1c(-c2ccco2)c2c([nH]c1=S)CCCC2,1.1,18
CC(=O)Nc1ccc(NC(=O)c2ccc(N3C(=O)c4ccc(C(=O)Nc5ccc(NC(C)=O)cc5)cc4C3=O)cc2)cc1,0.77*,15
COC(=O)CN1C(=O)C(=Cc2ccc(C)cc2)SC1=S,0.98,17
CS(=O)(=O)N1CCN(C(=O)COc2ccccc2)CC1,1.1,5
CCOC(=O)c1c(-c2ccc(C)cc2)csc1NC(=O)C(C)(C)C,0.69*,19
O=C(CO/N=C\c1ccccc1)N=Nc1c(O)[nH]c2ccc(Br)cc12,0.78*,-6
CCOc1ccccc1N(CC(=O)NC(C)c1ccccc1)S(=O)(=O)c1ccccc1 (stereo not given),1,8
COc1ccc(N2CCSC2C(=O)c2ccccc2)cc1 (stereo not given),1,10
COc1ccccc1CC1CC(=O)N(c2ccc(I)cc2)C1=O (stereo not given),1,0
O=C(O)c1ccc(/C=N\N2CCN(Cc3ccc(Cl)cc3)CC2)cc1,1,-3
COC(=O)c1ccc(/C=C2\SC(=S)N(c3cccc(OC)c3)C2=O)cc1,1,2
Cc1nnc(Nc2ccc3c(c2)ncn3C)c2ccccc12,1.2*,12
COc1ccc(OCC(=O)Nc2ccc(I)cc2Cl)cc1,0.93,3
O=C(N/N=C\c1cccnc1)/C(=C\c1ccc2c(c1)OCO2)NC(=O)c1ccccc1,1,1
CCc1ccc(NC(=O)CSc2nnc(-c3ccco3)n2-c2ccccc2)cc1,0.8*,-4
O=C(NC(=S)Nc1ccc2oc(-c3cc(I)ccc3Cl)nc2c1)c1ccco1,1.1,-19
O=C(O)c1ccc2c(c1)C(=O)N(c1ccc(-c3nc4cc(N5C(=O)c6ccc(C(=O)O)cc6C5=O)ccc4[nH]3)cc1)C2=O,0.65*,10
O=C(COc1cccc2ccccc12)NCc1ccco1,0.89,4
O=[N+]([O-])c1ccc(N2CCN(S(=O)(=O)c3ccc(Cl)cc3)CC2)cc1N1CCOCC1,0.95,16
O=C1NC(=S)S/C1=C/c1ccc(Oc2ccc(C(F)(F)F)cc2[N+](=O)[O-])c(Cl)c1,1.1,11
O=C(c1nn2c(C(F)(F)F)cc(-c3ccccc3)nc2c1Cl)N1CCCC1,0.93,9
CSc1ccc(S(=O)(=O)N(CC(=O)Nc2cccc(C)c2)c2ccc(C)cc2)cc1,0.7*,22
c1ccc(NC2=Nc3cccc4cccc2c34)cc1,0.59*,24
COc1ccc(C(=O)N/C(=C\c2ccc(-c3cccc([N+](=O)[O-])c3)o2)C(=O)NCCCN2CCOCC2)cc1,0.77*,11
SMILES,Cy5 interf NS3h,NS3h inh CB
Cc1cc(C)cc(NC(=O)c2ccc(C)c([N+](=O)[O-])c2)c1,1,-7
CC1=C(C(=O)OC(C)C)C(c2ccc(OCC(N)=O)cc2)NC(=O)N1 (stereo not given),0.9,3
CCCNC(=O)c1cc(OC)c(OC)cc1[N+](=O)[O-],0.79*,10
O=C1C(=C2c3ccccc3C(=O)C2C2c3ccccc3Oc3ccccc32)C(=O)c2ccccc21 (stereo not given),0.8*,-2
Cc1cccc(NC(=O)/C(C#N)=C\c2cc(C)n(-c3cccc(C)c3C)c2C)c1,0.96,8
CN(C)c1ccc(C(=O)N2CCN(c3ccccc3)CC2)cc1,0.96,-3
Cc1cc(/C=C2\C(=O)NC(=S)N(c3ccccc3)C2=O)c(C)n1-c1ccccc1,1.1,0
Cc1ccc(S(=O)(=O)C(CC(=O)c2ccc(O)cc2)c2ccccc2)cc1 (stereo not given),0.96,-5
Cc1cc([N+](=O)[O-])ccc1-c1ccc(C(=O)Nc2ccc(-c3nc4ccccc4o3)c(O)c2)o1,0.61*,-47
O=C(Cc1ccc(F)cc1)Nc1ccccc1Br,1,7
CCOC(=O)C1=C(C)N=c2s/c(=C\c3cccs3)c(=O)n2C1c1ccc(OCC)cc1 (stereo not given),1.1,8
O=C1NC(=O)N(c2ccc(Cl)cc2)C(=O)/C1=C\c1ccc(-c2ccc([N+](=O)[O-])cc2)o1,1,8
COc1ccc(N(Cc2ccc(C(=O)NCc3ccccc3OC)cc2)S(=O)(=O)c2ccccc2)cc1,0.69*,20
O=C1CCCC2=C1C(c1ccc3c(c1)OCO3)Nc1ccc3ccccc3c12 (stereo not given),0.72*,21
COc1ccc(C2=N/C(=C/c3ccc(F)cc3)C(=O)N2c2ccc(O)cc2)cc1,0.95,22
N#CCc1nc(-c2ccc([N+](=O)[O-])cc2)cs1,1.1,15
